Values joined by “and” are separate entries in the source; they are usually repeats but may differ in a detail not shown here. Equal entries are not always repeated. A structure can be active in one record and inactive in another. Active and inactive are the calls of the source. The calls were made as follows: active = hit-call score of the fitted dose curve at least 0.9, where 1 is the maximum; inactive = score below 0.9.

Chain of Myc proto-oncogene protein (Homo sapiens) (P01106 whole entry, looked up): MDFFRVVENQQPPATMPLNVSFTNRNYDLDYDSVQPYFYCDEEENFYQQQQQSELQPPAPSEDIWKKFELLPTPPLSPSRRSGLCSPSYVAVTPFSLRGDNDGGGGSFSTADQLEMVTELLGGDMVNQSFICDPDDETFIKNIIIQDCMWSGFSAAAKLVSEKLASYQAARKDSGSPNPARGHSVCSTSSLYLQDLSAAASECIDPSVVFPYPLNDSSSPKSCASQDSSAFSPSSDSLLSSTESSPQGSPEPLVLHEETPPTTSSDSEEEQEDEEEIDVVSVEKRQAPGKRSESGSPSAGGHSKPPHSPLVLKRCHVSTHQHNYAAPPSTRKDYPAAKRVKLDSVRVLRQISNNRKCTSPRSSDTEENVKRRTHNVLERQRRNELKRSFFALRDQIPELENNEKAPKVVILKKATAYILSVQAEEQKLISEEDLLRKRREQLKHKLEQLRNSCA

One assay has as its target Myc proto-oncogene protein (Homo sapiens) (UniProt P01106). The assay is described as follows: ATG_Myc_CIS: Attagene CIS-FACTORIAL HepG2 Assay for human Myelocytomatosis (Myc) Proto-Oncogene Transcription Factor (AID 2282990). The conditions noted are these: HepG2, Attagene cis-reporter transcription factor activity; actives raise or lower the signal. The essentials:
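HepG2, transient MRTU transfection (cis promoters, endogenous TFs); 24 h dosing; TriZol RNA → oligo(dT) RT → PCR → 6-FAM primer extension → HpaI cut → CE. Bidirectional fit vs DMSO.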
As to `CCCCCOC(=O)c1ccccc1C(=O)OCCCCC`, the outcome was inactive.

For the compound `Brc1ccc(Oc2ccccc2)cc1`, the compound was classed as inactive.

For the compound `[Cl-].[Cl-].[Hg+2]`, the outcome was inactive.

With `Oc1ccc2ccc3cccc4ccc1c2c34`, the outcome was inactive.

Consider `[As]#[In]`, for which the compound was called inactive.

For the compound `ClCCOCCCl`, the compound was classed as inactive.

Regarding `CCNS(=O)(=O)C(F)(F)C(F)(F)C(F)(F)C(F)(F)C(F)(F)C(F)(F)C(F)(F)C(F)(F)F`, the AC50 (commonly the concentration giving half of the maximal activity seen) was 96.5 µM (active) and the compound was called inactive.

Turning to `CNC(=O)Oc1cccc2c1OC(C)(C)C2`, the compound was called inactive.

For the compound `CN(C)c1ccccc1`, the result was inactive.

With `O=C(O)C1C2CCC(O2)C1C(=O)O` (configuration not stated), the outcome was inactive.

Consider `CCCCCCCCn1sccc1=O`, for which the AC50 was 17.5 µM (active).

As to `ClC1=C(Cl)C2(Cl)C3C(Cl)C=CC3C1(Cl)C2(Cl)Cl` (configuration not stated), the AC50 was 100 µM (active).

`O=[N+]([O-])c1ccc(Oc2ccc(Cl)cc2Cl)cc1`: the outcome was inactive.

System in a further assay: not listed separately
Briefly: ATG_NF_kB_CIS: Attagene CIS-FACTORIAL HepG2 Assay for human Nuclear Factor Kappa B (NF-kB) (AID 2282991). The conditions noted are these: HepG2 Attagene cis-factorial NF-kB reporter mRNA; actives raise or lower the signal. In short, it runs like this:
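Multiplexed cis-reporter assay in transiently transfected HepG2. 24 h treatment; RNA isolated, RT-PCR, labelled fragments resolved by CE. DMSO baseline.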
Turning to `CCCCCOC(=O)c1ccccc1C(=O)OCCCCC`, the compound was called inactive.

Consider `Clc1ccccc1Cl`, for which the outcome was inactive.

With `Brc1ccc(Oc2ccccc2)cc1`, the outcome was inactive.

As to `CN(C)[C@@H]1C(=O)C(C(N)=O)=C(O)[C@@]2(O)C(=O)C3=C(O)c4c(O)cccc4[C@@](C)(O)[C@H]3C[C@@H]12`, the call was inactive.

Consider `Oc1ccc2ccc3cccc4ccc1c2c34`, for which the result was inactive.

On to `[As]#[In]`, for which the compound was classed as inactive.

As to `ClCCOCCCl`, the call was inactive.

As to `CN(C)C(=O)Nc1ccc(Cl)cc1`, the result was inactive.

With `O=[N+]([O-])C(Br)(CO)CO`, the compound was called inactive.

Consider `Cn1cc(-c2ccccc2)c(=O)c(-c2cccc(C(F)(F)F)c2)c1`, for which the AC50 is 100 µM (active).

Consider `CC(C)N(Cc1ccccc1)C(=O)C(C)(C)C`, for which the compound was classed as inactive.

In the case of `O=C(Nc1ccccc1)c1ccccc1I`, the compound was classed as inactive.

In the case of `C[C@]12C=CC3=C4CCC(=O)C=C4CC[C@H]3[C@@H]1CC[C@@H]2O`, the AC50 is 19.8 µM (active) and 70.6 µM (active) and 40.3 µM (active); the compound was classed as inactive.

In the case of `CN(C)c1ccc(C(=O)c2ccc(N(C)C)cc2)cc1`, the call was inactive.

Consider `CCCCCCCCn1sccc1=O`, for which the AC50 is 21.1 µM (active).

Take `c1ccc(N=Nc2ccccc2)cc1`: the compound was classed as inactive.

`ClC1=C(Cl)C2(Cl)C3C(Cl)C=CC3C1(Cl)C2(Cl)Cl` (configuration not stated): the AC50 was 100 µM (active).

On to `CC(C)(OOC(C)(C)c1ccccc1)c1ccccc1`, for which the call was inactive.

Regarding `c1ccc(NNc2ccccc2)cc1`, the compound was called inactive.

In the case of `O=[N+]([O-])c1ccc(Oc2ccc(Cl)cc2Cl)cc1`, the outcome was inactive.

`O=C(N[C@H](c1ccccc1)[C@@H]1CN2CCC1CC2)c1c(Cl)ccc(C(F)(F)F)c1Cl`: the result was inactive.

As to `CC(C)(C)C(O)(CCc1ccc(Cl)cc1)Cn1cncn1` (configuration not stated), the call was inactive.

The values above are taken from PubChem BioAssay (EPA / NIEHS).
